The values that follow come from ChEMBL document CHEMBL2218924, “A broad activity screen in support of a chemogenomic map for kinase signalling research and drug discovery” (Biochem J, 2013).

Test [1] deals with ALK tyrosine kinase receptor (Homo sapiens) (UniProt Q9UM73). Particulars: at 10 µM.
The target in test [2] is T1, Activin receptor type-1B (Homo sapiens) (UniProt P36896).
T1 sequence (whole entry): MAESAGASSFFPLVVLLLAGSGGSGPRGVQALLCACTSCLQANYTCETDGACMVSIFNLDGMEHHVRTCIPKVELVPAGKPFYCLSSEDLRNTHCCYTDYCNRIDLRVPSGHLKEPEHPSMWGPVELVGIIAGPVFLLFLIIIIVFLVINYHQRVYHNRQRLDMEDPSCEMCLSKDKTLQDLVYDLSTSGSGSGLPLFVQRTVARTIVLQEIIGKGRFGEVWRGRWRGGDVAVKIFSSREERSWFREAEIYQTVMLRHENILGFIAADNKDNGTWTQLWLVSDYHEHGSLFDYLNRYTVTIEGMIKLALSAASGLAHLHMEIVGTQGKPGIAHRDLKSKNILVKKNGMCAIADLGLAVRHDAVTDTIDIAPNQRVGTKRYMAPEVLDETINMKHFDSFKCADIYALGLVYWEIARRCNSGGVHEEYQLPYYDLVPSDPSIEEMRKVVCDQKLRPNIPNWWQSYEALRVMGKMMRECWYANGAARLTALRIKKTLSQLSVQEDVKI
Particulars: at 1 µM.

The target of test [3] is T1, Activin receptor type-1B (Homo sapiens). The conditions noted are these: at 10 µM.
Test [4] deals with T2, AMP-activated protein kinase (AMPK) alpha-1/beta-1/gamma-1 (Homo sapiens) (UniProt P54619+Q9Y478+Q13131). The conditions noted are these: at 1 µM.
Test [5] concerns the target T2, AMP-activated protein kinase (AMPK) alpha-1/beta-1/gamma-1 (Homo sapiens). The conditions noted are these: at 10 µM.
In test [6] the target is T3, AMP-activated protein kinase, AMPK (Homo sapiens) (UniProt P54646+O43741+P54619+Q9UGJ0+Q9Y478+Q13131+Q9UGI9). Particulars: at 1 µM.
In test [7] the target is T3, AMP-activated protein kinase, AMPK (Homo sapiens). Particulars: at 10 µM.
For test [8], the target named is T4, NUAK family SNF1-like kinase 1 (Homo sapiens) (UniProt O60285).
T4 sequence (whole entry): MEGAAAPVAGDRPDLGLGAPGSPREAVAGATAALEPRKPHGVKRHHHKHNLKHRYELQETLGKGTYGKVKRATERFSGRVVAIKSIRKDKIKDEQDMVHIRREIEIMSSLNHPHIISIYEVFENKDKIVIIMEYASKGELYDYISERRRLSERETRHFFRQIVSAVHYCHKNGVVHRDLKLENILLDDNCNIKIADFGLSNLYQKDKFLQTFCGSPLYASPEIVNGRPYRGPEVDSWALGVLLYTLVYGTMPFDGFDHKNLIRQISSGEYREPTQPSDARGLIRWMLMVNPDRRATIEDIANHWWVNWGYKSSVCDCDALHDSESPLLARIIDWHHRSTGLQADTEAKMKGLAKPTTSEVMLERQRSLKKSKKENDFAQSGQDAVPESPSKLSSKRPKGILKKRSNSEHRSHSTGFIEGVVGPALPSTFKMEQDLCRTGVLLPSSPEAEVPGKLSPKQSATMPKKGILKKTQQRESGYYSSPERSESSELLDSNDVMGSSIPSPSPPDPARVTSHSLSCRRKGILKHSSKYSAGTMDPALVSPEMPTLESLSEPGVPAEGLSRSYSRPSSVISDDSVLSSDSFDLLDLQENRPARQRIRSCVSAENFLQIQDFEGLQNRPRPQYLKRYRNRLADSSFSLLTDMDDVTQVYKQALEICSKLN
The conditions noted are these: at 1 µM.

Test [9] concerns the target T4, NUAK family SNF1-like kinase 1 (Homo sapiens). The conditions noted are these: at 10 µM.
For test [10], the target named is T5, Mitogen-activated protein kinase kinase kinase 5 (Homo sapiens) (UniProt Q99683).
T5 sequence (whole entry): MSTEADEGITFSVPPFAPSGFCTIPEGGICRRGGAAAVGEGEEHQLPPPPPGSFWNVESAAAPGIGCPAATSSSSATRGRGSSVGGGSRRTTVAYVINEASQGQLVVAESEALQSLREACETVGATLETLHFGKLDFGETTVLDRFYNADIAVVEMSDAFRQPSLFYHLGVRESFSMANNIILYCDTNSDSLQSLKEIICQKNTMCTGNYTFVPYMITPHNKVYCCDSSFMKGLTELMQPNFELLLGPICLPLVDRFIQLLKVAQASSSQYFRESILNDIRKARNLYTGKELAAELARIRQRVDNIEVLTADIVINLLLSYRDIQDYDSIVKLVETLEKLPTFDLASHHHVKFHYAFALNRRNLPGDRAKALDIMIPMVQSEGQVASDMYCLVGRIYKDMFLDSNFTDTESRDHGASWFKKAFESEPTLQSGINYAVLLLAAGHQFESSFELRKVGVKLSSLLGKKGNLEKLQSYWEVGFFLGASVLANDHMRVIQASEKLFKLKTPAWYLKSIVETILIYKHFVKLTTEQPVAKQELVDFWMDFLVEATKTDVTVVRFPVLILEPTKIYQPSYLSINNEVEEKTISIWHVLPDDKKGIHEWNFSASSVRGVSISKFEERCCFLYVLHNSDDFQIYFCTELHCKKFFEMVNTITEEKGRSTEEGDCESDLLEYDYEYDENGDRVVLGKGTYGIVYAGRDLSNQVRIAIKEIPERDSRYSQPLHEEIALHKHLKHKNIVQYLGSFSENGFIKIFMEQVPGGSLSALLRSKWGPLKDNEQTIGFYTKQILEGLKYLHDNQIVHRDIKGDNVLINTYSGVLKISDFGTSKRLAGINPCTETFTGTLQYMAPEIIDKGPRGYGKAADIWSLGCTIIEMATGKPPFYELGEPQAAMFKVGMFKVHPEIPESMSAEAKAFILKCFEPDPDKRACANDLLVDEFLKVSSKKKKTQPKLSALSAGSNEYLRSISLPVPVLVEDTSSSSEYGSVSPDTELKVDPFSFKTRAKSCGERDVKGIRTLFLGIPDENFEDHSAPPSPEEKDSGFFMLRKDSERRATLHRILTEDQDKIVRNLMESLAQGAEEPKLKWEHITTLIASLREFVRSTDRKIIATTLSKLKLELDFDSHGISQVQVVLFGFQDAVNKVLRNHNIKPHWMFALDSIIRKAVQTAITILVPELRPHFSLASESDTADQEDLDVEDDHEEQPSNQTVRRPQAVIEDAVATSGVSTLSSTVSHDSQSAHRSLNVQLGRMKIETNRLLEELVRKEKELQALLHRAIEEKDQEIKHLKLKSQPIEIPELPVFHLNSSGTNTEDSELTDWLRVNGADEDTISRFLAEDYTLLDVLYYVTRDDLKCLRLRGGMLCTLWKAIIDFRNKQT
Particulars: at 1 µM.

Test [11] deals with Platelet-derived growth factor receptor beta (Homo sapiens) (UniProt P09619). The conditions noted are these: at 1 µM.
Test [12] shares this target. The conditions noted are these: at 10 µM.
The target in test [13] is cAMP-dependent protein kinase catalytic subunit alpha (Homo sapiens) (UniProt P17612). Particulars: at 1 µM.
The target is the same in test [14]. Particulars: at 10 µM.
Test [15] deals with RAC-gamma serine/threonine-protein kinase (Homo sapiens) (UniProt Q9Y243). The conditions noted are these: at 1 µM.
Test [16] shares this target. Particulars: at 10 µM.
The target in test [17] is T6, 3-phosphoinositide-dependent protein kinase 1 (Homo sapiens) (UniProt O15530).
T6 sequence (whole entry): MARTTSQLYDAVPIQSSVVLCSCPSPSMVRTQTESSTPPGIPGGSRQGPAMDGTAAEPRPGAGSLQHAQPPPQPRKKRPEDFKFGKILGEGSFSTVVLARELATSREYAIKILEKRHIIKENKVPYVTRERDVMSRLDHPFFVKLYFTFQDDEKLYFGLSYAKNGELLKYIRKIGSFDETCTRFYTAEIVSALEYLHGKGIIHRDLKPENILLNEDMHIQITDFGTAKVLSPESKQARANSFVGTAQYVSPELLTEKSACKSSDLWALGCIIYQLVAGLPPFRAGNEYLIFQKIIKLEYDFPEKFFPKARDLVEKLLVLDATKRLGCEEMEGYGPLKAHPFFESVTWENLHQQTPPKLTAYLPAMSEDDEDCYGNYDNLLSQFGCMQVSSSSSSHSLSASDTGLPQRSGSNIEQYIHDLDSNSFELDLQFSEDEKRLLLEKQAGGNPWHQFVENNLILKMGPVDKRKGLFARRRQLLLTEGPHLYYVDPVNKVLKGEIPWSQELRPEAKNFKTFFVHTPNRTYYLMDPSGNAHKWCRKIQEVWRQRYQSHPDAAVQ
Particulars: at 1 µM.

The target in test [18] is T6, 3-phosphoinositide-dependent protein kinase 1 (Homo sapiens). The conditions noted are these: at 10 µM.
In test [19] the target is Platelet-derived growth factor receptor alpha (Homo sapiens) (UniProt P16234). Particulars: at 1 µM.
For test [20] the target is unchanged. Particulars: at 10 µM.

Sequence of Platelet-derived growth factor receptor beta (Homo sapiens) (P09619 whole entry): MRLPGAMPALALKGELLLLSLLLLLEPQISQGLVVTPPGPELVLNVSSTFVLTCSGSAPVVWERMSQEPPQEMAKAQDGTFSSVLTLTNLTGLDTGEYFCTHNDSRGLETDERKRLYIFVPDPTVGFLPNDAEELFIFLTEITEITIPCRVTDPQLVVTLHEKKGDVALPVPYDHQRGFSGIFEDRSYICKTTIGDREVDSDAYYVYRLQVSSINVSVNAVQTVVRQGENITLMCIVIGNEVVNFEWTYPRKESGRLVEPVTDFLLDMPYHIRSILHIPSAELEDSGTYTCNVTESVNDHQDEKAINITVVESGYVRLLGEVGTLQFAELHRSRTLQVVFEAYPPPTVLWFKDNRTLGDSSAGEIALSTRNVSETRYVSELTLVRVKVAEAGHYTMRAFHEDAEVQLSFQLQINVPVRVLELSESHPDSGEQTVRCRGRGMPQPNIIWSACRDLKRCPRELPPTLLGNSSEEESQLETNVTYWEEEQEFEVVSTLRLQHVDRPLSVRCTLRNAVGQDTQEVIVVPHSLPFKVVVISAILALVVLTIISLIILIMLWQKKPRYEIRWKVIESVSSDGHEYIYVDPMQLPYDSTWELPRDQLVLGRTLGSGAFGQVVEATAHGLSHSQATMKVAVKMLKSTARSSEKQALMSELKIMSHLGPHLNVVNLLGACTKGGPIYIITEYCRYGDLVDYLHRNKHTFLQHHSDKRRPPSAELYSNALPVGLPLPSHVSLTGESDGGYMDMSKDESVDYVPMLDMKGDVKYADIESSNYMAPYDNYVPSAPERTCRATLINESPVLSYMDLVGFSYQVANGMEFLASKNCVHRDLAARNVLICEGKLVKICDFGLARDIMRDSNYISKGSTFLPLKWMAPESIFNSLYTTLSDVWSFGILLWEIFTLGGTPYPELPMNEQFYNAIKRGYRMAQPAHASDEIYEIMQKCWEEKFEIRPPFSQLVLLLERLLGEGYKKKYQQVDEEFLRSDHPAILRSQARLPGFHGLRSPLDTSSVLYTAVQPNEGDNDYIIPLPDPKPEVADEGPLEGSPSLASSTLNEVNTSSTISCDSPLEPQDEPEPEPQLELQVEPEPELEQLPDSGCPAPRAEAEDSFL
T2 sequence (P54619 whole entry): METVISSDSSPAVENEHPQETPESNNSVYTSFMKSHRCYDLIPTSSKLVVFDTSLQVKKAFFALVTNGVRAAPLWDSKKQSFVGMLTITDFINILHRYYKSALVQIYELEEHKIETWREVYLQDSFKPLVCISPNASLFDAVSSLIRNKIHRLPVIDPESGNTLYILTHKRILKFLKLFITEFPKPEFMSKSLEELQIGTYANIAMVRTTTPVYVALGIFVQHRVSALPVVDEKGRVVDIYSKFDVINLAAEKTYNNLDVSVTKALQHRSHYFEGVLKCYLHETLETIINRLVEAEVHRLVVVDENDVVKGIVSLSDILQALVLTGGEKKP
T2 sequence (Q13131 whole entry partner): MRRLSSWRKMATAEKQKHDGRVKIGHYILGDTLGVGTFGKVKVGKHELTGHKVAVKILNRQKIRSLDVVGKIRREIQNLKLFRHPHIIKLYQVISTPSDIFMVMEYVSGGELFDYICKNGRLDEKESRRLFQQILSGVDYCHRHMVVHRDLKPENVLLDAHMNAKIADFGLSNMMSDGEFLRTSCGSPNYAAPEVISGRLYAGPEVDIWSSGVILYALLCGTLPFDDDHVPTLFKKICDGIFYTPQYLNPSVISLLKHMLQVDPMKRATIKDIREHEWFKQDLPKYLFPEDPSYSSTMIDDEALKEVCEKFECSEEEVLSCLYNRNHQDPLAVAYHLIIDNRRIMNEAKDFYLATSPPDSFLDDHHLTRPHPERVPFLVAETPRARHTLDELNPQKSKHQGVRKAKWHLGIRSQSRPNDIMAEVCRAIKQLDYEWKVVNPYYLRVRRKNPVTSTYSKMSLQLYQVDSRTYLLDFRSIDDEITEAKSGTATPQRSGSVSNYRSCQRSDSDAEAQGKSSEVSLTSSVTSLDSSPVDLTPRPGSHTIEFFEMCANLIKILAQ
T2 sequence (Q9Y478 2-270 partner limits assumed): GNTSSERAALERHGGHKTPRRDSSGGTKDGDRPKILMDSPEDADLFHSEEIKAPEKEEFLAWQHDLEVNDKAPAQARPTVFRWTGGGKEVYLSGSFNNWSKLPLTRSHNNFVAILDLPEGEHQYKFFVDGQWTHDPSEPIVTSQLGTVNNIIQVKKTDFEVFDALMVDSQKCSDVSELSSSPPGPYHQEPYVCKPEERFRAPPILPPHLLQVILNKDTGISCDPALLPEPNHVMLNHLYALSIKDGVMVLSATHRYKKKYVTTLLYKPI
Sequence of ALK tyrosine kinase receptor (Homo sapiens) (Q9UM73 19-1620 limits assumed): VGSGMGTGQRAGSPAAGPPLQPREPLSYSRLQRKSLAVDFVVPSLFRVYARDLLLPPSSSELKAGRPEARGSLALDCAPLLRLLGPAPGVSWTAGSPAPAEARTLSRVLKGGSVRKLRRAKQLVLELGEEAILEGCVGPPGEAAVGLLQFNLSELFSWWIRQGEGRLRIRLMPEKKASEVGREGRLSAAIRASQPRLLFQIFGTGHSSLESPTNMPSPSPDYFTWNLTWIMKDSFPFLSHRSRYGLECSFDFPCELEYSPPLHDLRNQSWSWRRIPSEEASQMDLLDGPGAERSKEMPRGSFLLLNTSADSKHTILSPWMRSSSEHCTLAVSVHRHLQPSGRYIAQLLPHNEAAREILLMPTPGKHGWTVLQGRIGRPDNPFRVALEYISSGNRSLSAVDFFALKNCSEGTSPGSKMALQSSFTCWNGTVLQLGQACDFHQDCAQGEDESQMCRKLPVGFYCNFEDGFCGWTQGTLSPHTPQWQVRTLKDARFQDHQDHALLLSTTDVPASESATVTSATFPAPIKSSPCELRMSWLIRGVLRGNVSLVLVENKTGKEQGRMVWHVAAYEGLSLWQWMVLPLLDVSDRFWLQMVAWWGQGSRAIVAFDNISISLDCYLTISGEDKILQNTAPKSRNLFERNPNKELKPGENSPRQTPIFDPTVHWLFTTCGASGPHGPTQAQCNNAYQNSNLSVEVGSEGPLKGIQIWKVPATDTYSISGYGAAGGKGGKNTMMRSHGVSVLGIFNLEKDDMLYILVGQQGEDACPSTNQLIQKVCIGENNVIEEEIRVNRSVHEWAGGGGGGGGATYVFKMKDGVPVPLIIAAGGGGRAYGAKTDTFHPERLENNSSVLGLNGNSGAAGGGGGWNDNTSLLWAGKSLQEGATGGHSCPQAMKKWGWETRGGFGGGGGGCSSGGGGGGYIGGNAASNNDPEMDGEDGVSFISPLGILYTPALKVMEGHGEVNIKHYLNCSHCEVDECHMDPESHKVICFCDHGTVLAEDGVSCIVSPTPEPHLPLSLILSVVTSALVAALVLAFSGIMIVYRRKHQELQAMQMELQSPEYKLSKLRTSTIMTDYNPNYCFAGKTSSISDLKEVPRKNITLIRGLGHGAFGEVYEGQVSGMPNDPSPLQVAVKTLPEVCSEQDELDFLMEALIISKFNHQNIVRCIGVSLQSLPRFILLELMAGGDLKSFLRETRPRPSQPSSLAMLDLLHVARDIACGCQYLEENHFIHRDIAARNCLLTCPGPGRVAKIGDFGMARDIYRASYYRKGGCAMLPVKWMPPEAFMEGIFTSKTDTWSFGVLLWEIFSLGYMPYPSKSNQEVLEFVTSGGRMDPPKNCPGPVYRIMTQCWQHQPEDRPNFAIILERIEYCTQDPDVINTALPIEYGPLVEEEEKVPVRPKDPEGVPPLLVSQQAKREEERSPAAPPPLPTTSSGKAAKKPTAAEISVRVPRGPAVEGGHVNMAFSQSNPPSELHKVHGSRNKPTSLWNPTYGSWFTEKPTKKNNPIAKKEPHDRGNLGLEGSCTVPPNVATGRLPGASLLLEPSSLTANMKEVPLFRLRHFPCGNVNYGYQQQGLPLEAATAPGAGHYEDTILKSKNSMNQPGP
Sequence of RAC-gamma serine/threonine-protein kinase (Homo sapiens) (Q9Y243 whole entry): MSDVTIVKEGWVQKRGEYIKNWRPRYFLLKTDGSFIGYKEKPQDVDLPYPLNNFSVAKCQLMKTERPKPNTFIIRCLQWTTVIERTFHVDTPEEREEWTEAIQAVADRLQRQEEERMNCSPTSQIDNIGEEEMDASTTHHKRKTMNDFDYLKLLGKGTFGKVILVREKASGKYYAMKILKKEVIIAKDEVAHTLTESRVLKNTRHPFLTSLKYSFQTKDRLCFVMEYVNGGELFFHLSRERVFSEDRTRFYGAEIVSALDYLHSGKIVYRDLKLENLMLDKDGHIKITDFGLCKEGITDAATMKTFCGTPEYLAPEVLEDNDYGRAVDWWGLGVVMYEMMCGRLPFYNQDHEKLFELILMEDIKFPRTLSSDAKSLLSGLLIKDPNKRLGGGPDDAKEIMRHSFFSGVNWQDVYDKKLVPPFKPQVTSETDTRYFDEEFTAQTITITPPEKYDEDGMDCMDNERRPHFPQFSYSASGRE

On to `O=C1C(Cl)=C(N2C(=O)CCC2=O)C(=O)c2ccccc21`, for which the residual activity in [1] is 58%; in test [2], 101%; in test [3], 121%; in [4] it was 95%; in [5], 91%; in test [6], 99%. Further, the residual activity is 101% in test [7]; 96% in test [8]; 84% in test [9]; 89% in [10]; 95% in test [11]; 93% in test [12]. The residual activity in test [13] was 95%; in test [14] it was 84%; in test [15] it was 89%; in test [16] it was 87%.

Turning to `O=C1Cc2c([nH]c3ccc(Br)cc23)-c2ccccc2N1`, the residual activity was determined as 56% in test [1]; 72% in test [3]; 75% in test [4]; 44% in test [5]; 13% in test [8]; 2% in test [9]. The residual activity turned out to be 89% in [13] and 94% in test [14].

Consider `CCCCc1c(-c2ccc(O)cc2)[nH]c2nccnc12`, for which the residual activity in test [1] came to 37%; in [2] it was 88%; in [3], 34%; in [4], 85%; in test [5], 71%; in [6], 75%. Further, the residual activity in test [7] is 67%; in test [8], 12%; in test [9] it was 16%; in [10] it was 93%; in test [17], 60%; in test [18], 31%.

On to `N#Cc1c(NC(=O)c2cccc3ccccc23)sc2c1CCCC2`, for which the residual activity in test [1] is 91%; in [2], 87%; in [3] it was 93%; in [4] it was 86%; in test [5], 97%; in test [6], 98%. Also, the residual activity in [9] stood at 92%; in test [10] it was 88%; in [12], 92%; in test [14], 91%; in test [16], 81%.

Regarding `O=C(NC(NC(=S)Nc1ccc(F)c([N+](=O)[O-])c1)C(Cl)(Cl)Cl)C(c1ccccc1)c1ccccc1` (stereo not given), the residual activity in test [1] was 97%; in [2], 94%; in [3], 103%; in test [4] it was 90%; in [5], 71%; in test [6], 89%. Besides, the residual activity in [7] stood at 77%; in test [9], 86%; in [11] it was 97%; in [12], 96%; in test [17] it was 103%; in test [18], 87%. Besides, the residual activity in [15] was 98%; in [16], 69%.

In the case of `O=C1NC(=O)C(c2cn(CCCO)c3ncccc23)=C1c1cnccn1`, the residual activity in [1] was 67%; in test [2], 83%; in test [4], 92%; in [5] it was 75%; in [6], 94%; in test [7], 80%. Moreover, the residual activity in test [8] was 62%; in [9], 50%; in [10], 78%; in [12], 96%; in test [15], 98%; in test [16] it was 89%.

Consider `CCCC(=O)Oc1ccc2[nH]c(C(=O)c3cc4ccccc4[nH]3)cc2c1`, for which the residual activity is 99% in test [1]; 132% in test [2]; 98% in test [3]; 85% in test [4]; 81% in test [5]; 91% in [6]. Also, the residual activity was 96% in [7]; 98% in test [8]; 84% in test [9]; 108% in test [19]; 85% in [20]; 99% in test [11]. Moreover, the residual activity is 93% in [12]; 88% in test [13]; 89% in test [14]; 102% in [15]; 103% in test [16].
